We go through seven compounds from PubChem BioAssay (NCI).

About 83,000 compounds went through this panel and 20% of them were active in at least one assay; those are over-represented in the sample as a whole.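 Compound tested at a single concentration for 48 hours in 96-well plates; a percent growth value below 10 was scored as active.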 Unmarked numbers belong to inactive results. The source made the active and inactive calls.

What all share (test): NCI-60 one-dose screen, 48 h (100 = growth as untreated, 0 = no growth, -100 = all killed)
Settings in all cases: 10 µM unless noted

The test system of experiment [1] is DU-145 prostate.
Experiment [2] deals with K-562 leukemia.
Experiment [3] concerns MALME-3M melanoma.
Experiment [4] relates to MDA-MB-231 breast.
Experiment [5] has as its system RXF 393 renal.
For experiment [6], the system named is SF-268 CNS.
For experiment [7], the system named is SF-295 CNS.
Experiment [8] relates to SF-539 CNS.
The test system of experiment [9] is UACC-257 melanoma.
The subject of experiment [10] is M14 melanoma.
Experiment [11] concerns HCT-15 colon.
The test system of experiment [12] is HT29 colon.
The subject of experiment [13] is SNB-75 CNS.
The test system of experiment [14] is SNB-19 CNS.
The subject of experiment [15] is U251 CNS.
Experiment [16] concerns PC-3 prostate.
For experiment [17], the system named is SK-MEL-5 melanoma.
Experiment [18] deals with UACC-62 melanoma.
In experiment [19] the test system is LOX IMVI melanoma.
In experiment [20] the test system is SK-MEL-28 melanoma.

`Cc1cc(-c2noc(C(F)(F)F)n2)ccc1N1CCN(c2cc(C(=O)N(C)C)no2)CC1`: the growth was 85.2% in experiment [1]; 33.1% in experiment [2]; 78.5% in experiment [3]; 69.6% in [4]; 105% in [5]; 82.2% in [6]. For the same compound, the growth in experiment [7] is 49.8%; in [8] it was 86.1%; in experiment [9], 54%; in experiment [10], 81.5%; in experiment [11], 70.3%; in [12], 78.3%. In addition, the growth in experiment [13] was 73%; in experiment [14], 64.1%; in experiment [15], 71.9%; in experiment [16] it was 56.8%; in [17], 2.91% (active); in [18] it was 62.1%. Also, the growth in [19] was 62.4%; in experiment [20], 84.8%.
In the case of `COc1cc2c(cc1OC)-c1ccc3cc4c(cc3c1N(CCN1CCCC1)C2)OCO4`, the growth in [1] is 11.5%; in experiment [2], -3.86% (active); in [3] it was 51.4%; in [4], -38.6% (active); in experiment [5], -3.76% (active); in experiment [6], 20.1%. Besides, the growth in experiment [7] was 4.42% (active); in [8] it was 4.16% (active); in experiment [9], 44.2%; in experiment [10], 17.4%; in experiment [11] it was 40.6%; in [12], -51.2% (active). The growth in experiment [13] was -3.1% (active); in experiment [14], -5.63% (active); in [15], -55.7% (active); in experiment [16], 2.3% (active); in experiment [17], 26.4%; in experiment [18], 36.1%. The growth in experiment [19] was -79% (active); in [20] it was 77.2%.
Take `Fc1ccc(Nc2ccc3cc(OCCCN4CCOCC4)ccc3n2)cc1F`: the growth in [1] is 64.2%; in experiment [2] it was -12% (active); in experiment [3], 42.6%; in experiment [4], -40.9% (active); in [5] it was 61.1%; in experiment [6] it was 59.3%. In addition, the growth is 19.7% in experiment [7]; 37.5% in experiment [8]; 30.4% in experiment [9]; -6.62% (active) in experiment [10]; 28.7% in [11]; -6.89% (active) in experiment [12]. In addition, the growth is 48.6% in experiment [13]; 64.9% in experiment [14]; 41.7% in experiment [15]; 45.2% in experiment [16]; 60% in experiment [17]; -19.8% (active) in [18]. Further, the growth was -46.9% (active) in [19] and 43.4% in [20].
As for `O=C1NCC(=O)N(Cc2ccco2)[C@H]1Cc1ccccc1`, the growth in [1] is 110%; in [2], 107%; in [3] it was 110%; in experiment [4] it was 89.1%; in [5], 117%; in experiment [6] it was 102%. The growth in [7] was 96.5%; in experiment [8], 97.9%; in [9] it was 86.9%; in experiment [10], 98.2%; in experiment [11], 98.4%; in [12], 103%. The growth was 94.5% in experiment [13]; 94.5% in experiment [14]; 88.6% in [15]; 91% in experiment [16]; 102% in [17]; 96.6% in experiment [18]. Further, the growth in [19] was 95.6%; in [20], 107%.
For the compound `O=C(/C=C/C12c3ccccc3C(c3ccccc31)C1C(=O)N(c3ccc(Cl)cc3)C(=O)C12)c1ccccn1` (stereo not given), the growth was -86.5% (active) in experiment [1]; 4.62% (active) in experiment [2]; -52% (active) in experiment [3]; -16% (active) in experiment [4]; -88.6% (active) in [5]; 8.62% (active) in experiment [6]. Further, the growth in experiment [7] was -9.27% (active); in experiment [8], -52.7% (active); in experiment [9] it was 2.58% (active); in experiment [10], -1.41% (active); in experiment [11], -35% (active); in experiment [12] it was 1.52% (active). Further, the growth in experiment [13] is -18.7% (active); in [14] it was -71.9% (active); in [15] it was -48.3% (active); in experiment [16], -19.8% (active); in experiment [17] it was -83.5% (active); in experiment [18], -44.6% (active). Further, the growth in [19] was -89.4% (active); in [20] it was -12.4% (active).
For the compound `O=C(Oc1ccc([N+](=O)[O-])cc1)c1ccc(CBr)cc1`, the growth was 107% in [1]; 86.7% in experiment [2]; 97.9% in [3]; 84.8% in [4]; 114% in [5]; 100% in experiment [6]. Besides, the growth is 103% in [7]; 97% in [8]; 92.6% in experiment [9]; 105% in [10]; 76.9% in experiment [11]; 92.3% in [12]. Also, the growth in experiment [13] is 89.2%; in experiment [14] it was 91.5%; in [15] it was 82.4%; in experiment [16], 87%; in experiment [17], 95.2%; in experiment [18] it was 82.2%. Besides, the growth in experiment [19] was 67.2%; in [20], 104%.
On to `C=C1C(=O)O[C@H]2[C@H]1CC/C(COC(=O)/C=C/C(=O)NCc1ccc(Cn3c(=O)sn(-c4ccccc4)c3=O)cc1)=C\CC[C@@]1(C)O[C@@H]21`, for which the growth in [1] is 8.63% (active); in experiment [2] it was -0.361% (active); in experiment [3], -57.8% (active); in experiment [4] it was -39.9% (active); in [5], -86.6% (active); in [6], -6.21% (active). Besides, the growth is 100% in experiment [7]; -39.1% (active) in experiment [8]; -11.4% (active) in [9]; -36% (active) in [10]; 32.9% in experiment [11]; -46.6% (active) in experiment [12]. Moreover, the growth in [13] was 70.7%; in experiment [14], 61.8%; in experiment [15], 20.7%; in [16] it was 57.1%; in [17] it was -27.8% (active); in [18], -80.8% (active). Besides, the values for the growth in [19] and in experiment [20] were -85.2% (active) and -40.1% (active), respectively.
